Bioassay records as filed in PubChem BioAssay.
In the library only some 5.5% were active in any assay of this set; here they are far more common.
RORgamma inh: inhibitors of mouse ROR gamma transcriptional activity; P51450; Drosophila S2 Gal4-RORgamma UAS-luciferase reporter, 20 h; Potency, µM (top dose mostly 53.6 µM), for inactives: at the top dose activity change, negative = inhibition, usual class: inhibitors; actives 5.4% (n = 310,000); AID 2551; also: potency is read from the fitted curve at half-maximal effect; % is scaled to controls: 0 for no effect and ±100 for the full control effect; nearly all actives have a fitted effect of over 60% in size
Target sequence (P51450 whole entry, looked up, the tested form may be a part): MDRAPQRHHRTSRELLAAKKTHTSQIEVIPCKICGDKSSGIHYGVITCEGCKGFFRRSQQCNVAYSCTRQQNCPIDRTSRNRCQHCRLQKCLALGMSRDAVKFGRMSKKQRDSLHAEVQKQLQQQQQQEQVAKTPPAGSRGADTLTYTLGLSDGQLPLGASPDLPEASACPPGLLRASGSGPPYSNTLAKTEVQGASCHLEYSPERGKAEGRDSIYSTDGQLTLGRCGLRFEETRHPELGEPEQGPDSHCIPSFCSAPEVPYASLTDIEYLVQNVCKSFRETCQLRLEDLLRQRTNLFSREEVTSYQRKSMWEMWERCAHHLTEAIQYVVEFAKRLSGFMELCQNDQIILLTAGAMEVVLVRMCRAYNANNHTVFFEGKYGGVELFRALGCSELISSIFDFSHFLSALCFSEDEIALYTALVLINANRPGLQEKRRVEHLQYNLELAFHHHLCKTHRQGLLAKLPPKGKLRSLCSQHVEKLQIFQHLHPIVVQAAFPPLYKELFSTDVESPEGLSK
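Read-out: Photinus luciferase luminescence; inhibitors lower reporter signal. Insect Schneider cells with Gal4-ROR gamma fusion under metallothionein promoter, UAS reporter; 700 uM final copper sulfate induction, 20 hr, ambient temperature.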
Gal4-VP16 FLuc: inhibits Gal4-VP16 luciferase reporter, ROR gamma counter-screen; Drosophila S2 Gal4-VP16 UAS-luciferase, luminescence, 20 h; Potency, µM (series often up to 53.6 µM), for inactives: top-dose activity, negative = inhibition, hits mostly inhibitors; actives 3.5% (n = 310,000);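 also: Gal4-VP16 expression switched on by copper sulfate through the metallothionein promoter; potency is read from the fitted curve at half-maximal effect; % is scaled to controls: 0 for no effect and ±100 for the full control effect; nearly all actives have a fitted effect of over 50% in size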
CBFb-RUNX1 inh: inhibitors of human CBF-beta and RUNX1 interaction | AID 1477 | Q01196+Q13951 | AlphaScreen CBFb-His/RUNX1-biotin binding, biochemical | Potency, µM (top dose mostly 59.8 µM), without a hit: at the top dose activity, negative = inhibition, actives largely listed as inhibitors | 230,000 tested, under 10 active; also: % of control where 0% means no effect
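Interaction loss through any mechanism counts as activity. Pre-formed complex of His-CBF-beta and biotin-RUNX1 (30 nM apiece) is incubated with compound 15 min, then with 50 ng nickel and 50 ng streptavidin beads for 90 min before AlphaScreen detection.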
Six1-Eya2 blk: blocks human Six1 binding to Eya2; Q15475+O00167; AlphaScreen GST-Six1/His-Eya2 binding, biochemical; stronger effect = lower value; activity change, % (concentration not given with the values); actives 0.56% (n = 360,000); AID 651725; in the data active = activity change below about -65%; inconclusive = mostly about -30% to -63%; also: % is scaled to controls: 0 for no effect and ±100 for the full control effect
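GST-Six1 + His-Eya2 (5X stock: 250/500 nM); Tris pH 8.0, 300 mM NaCl, 0.05% BSA, 0.02% Tween 20; GSH donor/Ni acceptor beads; 1 h 37 °C dark; AlphaScreen readout.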
MBNL1 CUG block: MBNL1-poly(CUG) RNA binding inhibition; AID 2675; Potency, µM (highest dose often 57.5 µM), inactives show at the top dose activity change, negative = inhibition, usual class: inhibitors; Q9NR56; TR-FRET MBNL1-His/biotin-(CUG)12 binding, 665/545 ratio; actives 0.036% (n = 280,000); active = well fitted inhibition curve with a large enough effect in the signal ratio, with a control signal flat, not every such curve was filed as active; inconclusive = small, poorly fitted or top-dose-only effect, or effect the other way, or a change in a side signal; inactive = no such curve, though single readings can be large or run the other way; the % refers to the signal ratio; also: potency is read from the fitted curve at half-maximal effect; % is scaled to controls: 0 for no effect and ±100 for the full control effect
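Ratiometric TR-FRET (665 over 545 nm, excitation 340 nm) tracks disruption of MBNL1-His/biotin-(CUG)12 complex after 60 min at room temperature, with compounds at 92 nM to 58 uM final.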
CtBP-E1A inh: CtBP/E1A binding inhibition. AlphaScreen GST-E1A/His-CtBP binding, 1536-well; stronger effect = lower value. activity change, % (no concentration beside the values). actives 0.49% (n = 340,000); in the data active = activity change below about -65%; inconclusive = mostly about -30% to -63%; also: % is scaled to controls: 0 for no effect and ±100 for the full control effect
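Protein mix (5X: 125 nM each GST-E1A, His-CtBP) was incubated with pinned compound 2 h at 37 deg C in dark, in 50 mM Tris pH 8.0 buffer with 300 mM NaCl. Glutathione donor and nickel acceptor beads followed; AlphaScreen signal read after 1 h.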
Numbers without * were called inactive; i = inactive; ? = inconclusive; . = no result given; [ ] = dose if it differs, or a comment. Unless noted, calls follow the shape of the dose curve; as a rule, active = well fitted curve in the direction sought with a large enough effect; inconclusive = small, poorly fitted or top-dose-only effect, or another doubt; inactive = no such curve, though single readings can be large; an effect the other way counts as inactive or inconclusive.

SMILES | RORgamma inh | Gal4-VP16 FLuc | CBFb-RUNX1 inh | Six1-Eya2 blk | MBNL1 CUG block | CtBP-E1A inh
O=C(CNC(=O)c1ccccc1Br)N/N=C/c1cc(Br)ccc1O | 2.2µM* | 5µM* | -13% | ? | 24% | -73*
COc1cccc(/C=N/NC(N)=S)c1OCc1cccc(Cl)c1 | 2.8µM* | 4µM* | 0% | -15 | . | -8
NC(=O)C1CCN(C(=O)COc2ccc3ccccc3c2Br)CC1 | 1.8µM* | ? | . | 8 | ? | 4
CCC(CC)c1nnc(NC(=O)C2CCCO2)s1 (centres undefined) | 2% | 0%[10 µM] | 5% | -2 | -12% | -2
Cc1[nH]c(=O)[nH]c(=O)c1/C=N/NC(=O)[C@H](C)N | 112µM* | ? | -16% | -66* | -9% | -30
COCCNC(=O)CN(C(=O)CCC(=O)Nc1ccccn1)c1ccc(C)c(C)c1 | 12%[1.91 µM] | -11% | . | -2 | -5% | 5
COc1cc(OC)cc(-c2cc3nc(C)c(CCC(=O)O)c(C)n3n2)c1 | 0.71µM* | 2.8µM* | 5% | ? | 6% | ?
O=C(CSc1cccc[n+]1[O-])CSc1cccc[n+]1[O-] | 4µM* | ? | -6% | -2 | 6% | 2
Cn1c(N)c(C(=O)COC(=O)CNC(=O)c2ccc(Cl)cc2Cl)c(=O)n(C)c1=O | . | . | . | -6 | . | -5
COc1ccc(CN=C2NC(=O)CC(C(=O)Nc3ccc(Cl)cc3)S2)cc1 (centres undefined) | ? | -2% | -2% | 3 | -3% | 1
Cc1cnc(NC2=NCCC2)s1 | 7.1µM* | ? | -10% | -1 | -3% | -15
NC(CCc1ccccc1)c1csc(Nc2ccc(C(=O)NCCO)cc2)n1 (centres undefined) | . | . | . | -12 | . | -5
O=C(Nc1ncc(Cc2cccc(Cl)c2)s1)C1=NCCN1 | 2.5µM* | 5µM* | -2% | -2 | 4% | 10
O=C(NCc1cccnc1)c1ccc(COc2ccc3c(c2)CCC3)o1 | -110% | 20µM* | ? | -3 | 2% | 17
CCCCCCCCCCOC(=O)Cn1c(COc2cccc(C)c2)[n+](C)c2ccccc21 | -85% | 11µM* | . | 6 | 5% | -6
O=C(NCc1ccccc1)C1c2ccccc2OCC(=O)N1Cc1ccc2c(c1)OCO2 (centres undefined) | . | . | . | 10 | . | 25
COc1ccc(S(=O)(=O)N2CCCC(C(=O)NCC3CCCO3)C2)cc1OC (centres undefined) | -3% | -12% | . | 2 | 1% | 0
C/C(=N\NC(=O)c1ccc([N+](=O)[O-])cc1)c1c(O)cc(C)oc1=O | 0.63µM* | ? | -3% | -2 | ? | 8
COCCNC(=O)C(=O)N/N=C/c1cccs1 | 8% | 4% | -5% | -6 | ? | .
Cc1ccc(NC(=O)CN(C)C(=O)c2ccccc2Cc2ccccc2)cc1 | . | . | . | 0 | . | 5
OC(CNCC1CCCO1)Cn1c2ccc(Cl)cc2c2cc(Cl)ccc21 (centres undefined) | -11% | -12% | -3% | -2 | -8% | -5
Cc1cc(F)c(F)c(C(=O)N2CCN(C)CC2)c1Cl | 0% | 0% | 0% | 5 | -3% | -1
CC1=NN(C(=O)Cc2ccccc2)C(O)(c2cccnc2)C1 (centres undefined) | 6.3µM* | 7.9µM* | -3% | 3 | -9% | 10
Cc1ccc(S(=O)(=O)NCc2ccncc2)cc1C | 11µM* | 4µM* | -2% | 0 | 8% | 0
CC(C)CSc1oc(-c2ccco2)nc1S(=O)(=O)c1ccccc1 | 4% | 30% | 3% | 1 | 8% | 3
SMILES | RORgamma inh | Gal4-VP16 FLuc | CBFb-RUNX1 inh | Six1-Eya2 blk | MBNL1 CUG block | CtBP-E1A inh
O=C(COc1ccccc1)N1CCN(C(=O)c2cccs2)CC1 | 15% | 1% | 0% | 10 | -5% | -2
CC(Oc1cccc(Cl)c1)C(=O)Nc1cc(S(=O)(=O)N2CCCCC2)ccc1N1CCOCC1 (centres undefined) | . | . | . | -11 | . | 1
Cc1cccc2nc(CSc3nc4ccccc4o3)cn12 | 18µM* | ? | ? | 18 | -10% | 5
CC(Cl)=CCn1c(NCCc2ccccc2)nc2c1c(=O)n(C)c(=O)n2C | . | . | . | -3 | . | 1
S=c1[nH]nc(Cc2cccs2)n1-c1cccc2ccccc12 | 4µM* | ? | 6% | -1 | -13% | -6
Cc1cccc(OCC(=O)NCC(=O)N/N=C/c2cc(Br)ccc2OCc2ccccc2)c1 | ? | -12% | -7% | 5 | . | 6
CC1CC(C)(C)NC(=S)N1CC(=O)NCc1ccc(F)cc1 (centres undefined) | -13% | -18% | 5% | 8 | -2% | 1
N#CC(C#N)=C1C=CC=CN1/C(=C\c1ccco1)C(=O)c1ccc(-c2ccccc2)cc1 | 4µM* | 3.2µM* | -12% | -21 | 7% | 12
O=C(O)c1cc(S(=O)(=O)NCCOc2ccccc2)ccc1Cl | . | . | . | 3 | . | 8
CCNC(=O)C1(C)CCN(C(=O)c2ccc(OC)cc2OC)C1 (centres undefined) | . | . | . | 7 | . | 3
O=C(NN=C(Cc1ccccc1)Cc1ccccc1)c1ccccc1O | 3.5µM* | ? | 2% | -2 | 0% | 5
O=C(Nc1cccc(NC(=O)c2cccc(Cl)c2)c1)c1cccnc1 | 14% | -13% | . | -12 | -2% | 0
Cc1nnc2sc(SCc3ccc(Cl)cc3)nn2c1=O | -11% | 20% | -12% | 7 | 0% | -4
CC(=O)Nc1ccc(/C(C)=N/Nc2nc(Nc3ccccc3)nc(N3CCOCC3)n2)cc1 | 10µM* | ? | 14% | -1 | -3% | 9
O=C(Nc1nc(-c2ccccn2)cs1)C12CC3CC(CC(O)(C3)C1)C2 | ? | -29% | ? | ? | -2% | .
CCc1cccc(NS(=O)(=O)c2ccc3c(c2)N(C)CCO3)c1 | 45% | ? | . | -12 | 0% | -12
COc1cccc(N/C(=N/C(=S)Nc2ccc(C)cc2C)Nc2nc(C)cc(C)n2)c1 | 1.3µM* | 3.2µM* | -5% | -7 | -3% | 1
COc1ccc2nc(NC(=O)c3sc4nc(C)cc(C)c4c3N)sc2c1 | 0.04µM* | ? | 14% | 4 | -18% | 1
Cc1cc(C)c(NC(=S)N(CCN(C)C)Cc2cccs2)c(C)c1 | 17% | -9%[10 µM] | ? | -11 | -4% | -12
CCN(CC(=O)Nc1cc(Cl)ccc1C)C(=O)CCc1nc2ccccc2c(=O)[nH]1 | . | . | . | 6 | . | -18
COc1ccc(/C=C/C(=O)N2CC(C)OC(C)C2)cc1OC (centres undefined) | -10% | 2% | . | 11 | 3% | .
NC(=O)c1ncn([C@@H]2O[C@H](CNCc3cc(Cl)ccc3OCc3ccc(Cl)cc3)[C@@H](O)[C@H]2O)n1 | . | . | . | -3 | . | 2
O=C(NCC1CCCO1)c1csc(Nc2cccc3ccccc23)n1 (centres undefined) | 11µM* | -10% | ? | -8 | ? | 2
COCCNC(=S)N/N=C(\C)c1cccc(C(F)(F)F)c1 | 2.5µM* | 5µM* | -3% | -4 | -1% | -5
